In PubChem BioAssay:
Active and inactive are the calls of the source. Unless noted, the rule behind the calls is not given here.

How the values were obtained:
[1] = resazurin metabolic signal in HepG2 cells – cell-based, resazurin fluorescence, 24 h, PK04 Diversity Set, profiling panel (AID 1172); settings: HepG2 viability, higher = more signal
[2] = budding yeast growth changes without added modifier – OD600, strain BY4716, 24 h, basal condition, primary screen (AID 1173); settings: S. cerevisiae BY4716 growth, OD600, 24 h; higher = more signal, called active from +8 up or from −8 down
[3] = viability profiling in MM1S myeloma cells – cell-based, resazurin fluorescence, basal, 24 h, PK04 Diversity Set, profiling panel (AID 1174); settings: higher = more signal, called active from +8 up or from −8 down;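 note: MM1S multiple myeloma cell line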
[4] = molecular target: Dihydroorotate dehydrogenase (quinone), mitochondrial (Plasmodium falciparum (isolate 3D7)) (UniProt Q08210); test: inhibition of P. falciparum DHODH – biochemical, C-terminal His tag, absorbance 600 nm, primary screen (AID 1175); settings: PfDHODH enzyme, DCIP absorbance 600 nm; higher = more signal, called active from +8 up or from −8 down;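 note: recombinant parasite enzyme with a five histidine tag at its C terminus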
Sequence of Dihydroorotate dehydrogenase (quinone), mitochondrial (Plasmodium falciparum (isolate 3D7)) (Q08210 whole entry, looked up): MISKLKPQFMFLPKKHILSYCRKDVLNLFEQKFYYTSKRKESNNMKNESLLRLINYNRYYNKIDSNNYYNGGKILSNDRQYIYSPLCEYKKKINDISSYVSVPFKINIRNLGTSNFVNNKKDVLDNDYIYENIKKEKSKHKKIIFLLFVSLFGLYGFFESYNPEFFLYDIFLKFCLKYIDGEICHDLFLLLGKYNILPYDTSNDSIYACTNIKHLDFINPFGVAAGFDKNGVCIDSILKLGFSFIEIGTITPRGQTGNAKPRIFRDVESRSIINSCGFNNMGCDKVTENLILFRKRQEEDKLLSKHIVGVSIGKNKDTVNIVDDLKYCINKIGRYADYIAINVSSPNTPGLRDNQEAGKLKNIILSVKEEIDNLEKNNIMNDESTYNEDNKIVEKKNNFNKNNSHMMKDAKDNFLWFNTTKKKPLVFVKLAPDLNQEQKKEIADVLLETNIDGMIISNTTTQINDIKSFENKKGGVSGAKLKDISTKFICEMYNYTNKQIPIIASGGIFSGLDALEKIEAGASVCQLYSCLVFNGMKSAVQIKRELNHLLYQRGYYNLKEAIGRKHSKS

[5] = inhibition of PAO1 biofilm formation – strain PAO1, LB-PBS medium, absorbance 600 nm, primary screen (AID 1176); settings: P. aeruginosa PAO1 growth/biofilm, A600, 12 h; higher = more signal
[6] = growth modulation of vineyard yeast isolate – strain RM11-1a, OD600, basal, 24 h, primary screen (AID 1177);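 note: cultures grown under basal conditions with no added stressor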; settings: S. cerevisiae RM11-1a growth, OD600, 24 h; higher = more signal, called active from +8 up or from −8 down
[7] = growth of efflux-deficient E. coli DRC39 – strain DRC39, OD650, 24 h, E. coli filamentation inducers, primary screen (AID 1178);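 note: growth measured as culture turbidity by optical density at 650 nm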; settings: E. coli DRC39 acrAB, higher = more signal, called active from +8 up or from −8 down
[8] = growth of efflux-deficient E. coli DRC39 – strain DRC39, OD650, 48 h, E. coli filamentation inducers, primary screen (AID 1179);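 note: screen aims at cell division blockers that make cells filament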; settings: E. coli DRC39 delta-acrAB growth, higher = more signal, called active from +8 up or from −8 down
[9] = viability profiling in RPMI8226 myeloma cells – cell-based, resazurin fluorescence, basal, 24 h, PK04 Diversity Set, profiling panel (AID 1180); settings: higher = more signal;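 note: RPMI8826 multiple myeloma cell line at 5000 cells per well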
[10] = molecular target: E3 ubiquitin-protein ligase XIAP (Homo sapiens) (UniProt P98170); test: small molecules binding XIAP protein – biophysical, small-molecule microarray, fluorescence 635 nm, primary screen (AID 1181); settings: higher = more signal;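 note: score merges 667 nm emission and signal to noise over triplicate slides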
Sequence of E3 ubiquitin-protein ligase XIAP (Homo sapiens) (P98170 whole entry, looked up, the tested form may be a part): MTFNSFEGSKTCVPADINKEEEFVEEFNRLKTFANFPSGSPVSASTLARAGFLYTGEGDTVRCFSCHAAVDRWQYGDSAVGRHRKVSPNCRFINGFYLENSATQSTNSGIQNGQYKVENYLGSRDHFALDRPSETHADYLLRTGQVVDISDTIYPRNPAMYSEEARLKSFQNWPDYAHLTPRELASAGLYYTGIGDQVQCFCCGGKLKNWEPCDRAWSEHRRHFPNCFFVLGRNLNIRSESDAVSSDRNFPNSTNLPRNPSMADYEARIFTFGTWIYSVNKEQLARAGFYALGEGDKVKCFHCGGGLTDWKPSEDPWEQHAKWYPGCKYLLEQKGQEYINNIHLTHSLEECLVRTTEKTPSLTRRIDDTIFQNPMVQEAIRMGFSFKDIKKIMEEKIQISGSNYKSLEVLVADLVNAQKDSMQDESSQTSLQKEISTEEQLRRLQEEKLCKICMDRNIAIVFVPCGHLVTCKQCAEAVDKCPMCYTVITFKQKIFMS

[11] = tested on: XIP peptide (Xip251-270) binding; test: XIP fragment 251-270 binding compounds – biochemical, small-molecule microarray, fluorescence 635/667 nm, 0.1 µg/mL protein, primary screen (AID 1182); settings: fluorescent protein binding, 635 nm, higher = more signal, called active from +8 up or from −8 down
[12] = tested on: XIP peptide (Xip251-270); test: compounds binding XIP fragment 251-270 – biochemical, small-molecule microarray, fluorescence 635/667 nm, 0.5 µg/mL protein, primary screen (AID 1183); settings: fluorescence 635 nm, higher = more signal
[13] = blood-stage malaria parasite viability loss – strain 3D7, DAPI fluorescence, 100 nL, primary screen (AID 1184);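 note: parasites grown inside human red blood cells in medium with human serum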; settings: P. falciparum 3D7 growth, 3 d, higher = more signal
[14] = molecular target: Homeobox protein Hox-A13 (Mus musculus) (UniProt Q62424); test: disruptors of Hoxa13 oligonucleotide interaction – biochemical, fluorescence polarization, labeled oligonucleotide, primary screen (AID 1185); settings: Hoxa13:DNA binding, 15 min, higher = more signal, called active from +8 up or from −8 down
Sequence of Homeobox protein Hox-A13 (Mus musculus) (Q62424 whole entry, looked up): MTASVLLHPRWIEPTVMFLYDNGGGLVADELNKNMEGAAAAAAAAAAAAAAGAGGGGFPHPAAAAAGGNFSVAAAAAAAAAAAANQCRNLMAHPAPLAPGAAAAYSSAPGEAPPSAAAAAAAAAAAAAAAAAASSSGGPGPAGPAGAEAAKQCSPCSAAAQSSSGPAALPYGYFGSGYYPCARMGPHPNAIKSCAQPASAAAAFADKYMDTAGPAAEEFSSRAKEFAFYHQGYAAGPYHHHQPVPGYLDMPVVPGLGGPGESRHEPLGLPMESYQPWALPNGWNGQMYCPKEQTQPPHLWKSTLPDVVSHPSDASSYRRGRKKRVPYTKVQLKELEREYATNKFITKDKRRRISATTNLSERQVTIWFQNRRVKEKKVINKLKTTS

[15] = blockers of DNA damage checkpoint Chk1 activation – imaging, HeLa, hydroxyurea, phospho-Chk1 antibody, percent positive cells, primary screen (AID 1186); settings: hydroxyurea-induced phospho-Chk1 immunofluorescence imaging, higher = more signal
[16] = blockers of DNA damage checkpoint Chk1 activation – imaging, HeLa, hydroxyurea, phospho-Chk1 nuclear intensity, primary screen (AID 1187); settings: hydroxyurea-induced phospho-Chk1 immunofluorescence imaging, higher = more signal

SMILES | z-score [1] | z-score [2] | z-score [3] | composite z-score [4] | z-score [5] | z-score [6] | z-score [7] | z-score [8] | z-score [9] | composite z-score [10] | composite z-score [11] | composite z-score [12] | z-score [13] | z-score [14] | z-score [15] | z-score [16]
C=C(CCCC)/C(=C/C[C@H](OC(=O)c1ccncc1)c1ccc(CO)o1)c1cc(C(=O)OC)ccc1OC | -0.673 | -0.756 (inactive) | -2.13 (inactive) | -3.99 (inactive) | 0.898 (inactive) | -0.145 (inactive) | -0.861 (inactive) | -0.528 (inactive) | -0.963 | 0.0537 | 0.948 (inactive) | 0.71 | -0.138 | -5.29 (inactive) | -0.52 (inactive) | -1.02 (inactive)
O=C1NC(=O)C2C1C=CC(C(O)c1ccc(-c3ccccc3)s1)N2Nc1ccccn1 (configuration not stated) | -1.04 | 1.14 (inactive) | -1.12 (inactive) | 1.24 (inactive) | 1.23 (inactive) | 0.347 (inactive) | 0.547 (inactive) | 0.193 (inactive) | -1.17 | 0.549 | 1.05 (inactive) | 0.212 | -0.169 | -3.88 (inactive) | 0.773 (inactive) | -0.264 (inactive)
O=C(CS)NCCCCCNC(=O)[C@@H]1C[C@@H]2C(=O)N3CCC[C@H]3C(=O)N2[C@@H]1c1ccc(O)cc1 | -0.196 | -0.419 (inactive) | -0.0752 (inactive) | 0.252 (inactive) | -0.102 (inactive) | 0.132 (inactive) | -0.651 (inactive) | -0.265 (inactive) | -0.0255 | -0.127 | 0.262 (inactive) | 0.716 | 0.924 | -2.66 (inactive) | 0.0756 (inactive) | 0.0698 (inactive)
NC(=O)NCC#Cc1ccc2c(c1)[C@]1(C(=O)N2)[C@H](c2ccc(O)cc2)N2[C@H](c3ccccc3)[C@H](c3ccccc3)OC(=O)[C@H]2[C@@H]1C(N)=O | -0.49 | -0.297 (inactive) | -0.226 (inactive) | -0.552 (inactive) | 0.185 (inactive) | 0.603 (inactive) | 0.968 (inactive) | 0.936 (inactive) | -0.11 | 0.074 | -0.0765 (inactive) | 0.603 | 0.637 | -4.21 (inactive) | -0.681 (inactive) | -0.878 (inactive)
CC(C)(C)OC(=O)CC[C@@]1(C(=O)N2CCCCC2)N=C(c2ccc(OCCCO)cc2)O[C@@H]1c1ccccc1N=[N+]=[N-] | -0.254 | 0.601 (inactive) | -1.73 (inactive) | 0.27 (inactive) | -0.279 (inactive) | 0.879 (inactive) | 0.264 (inactive) | 1.36 (inactive) | -0.408 | -0.0474 | 0.416 (inactive) | 0.83 | -2.08 | -3.63 (inactive) | -0.184 (inactive) | -0.414 (inactive)
O=C1O[C@H](c2ccccc2)[C@H](c2ccccc2)N2[C@H]1[C@@H](C(=O)NC[C@H](O)c1ccccc1)[C@]1(C(=O)Nc3ccccc31)[C@H]2c1ccccc1OCCO | -2.69 | -0.251 (inactive) | -9.21 (active) | -0.719 (inactive) | 3.02 (inactive) | 1.75 (inactive) | 0.346 (inactive) | 0.784 (inactive) | -7.33 | 0.189 | 2.18 (inactive) | 0.807 | -0.635 | -3.48 (inactive) | -0.517 (inactive) | -0.538 (inactive)
COCCOC(=O)N1C(=O)[C@@]2(c3cc(C#CCCO)ccc31)[C@H](C(=O)NC[C@H](O)c1ccccc1)[C@H]1C(=O)O[C@H](c3ccccc3)[C@H](c3ccccc3)N1[C@@H]2c1ccccc1OCCO | 0.446 | 0.446 (inactive) | 0.0837 (inactive) | 0.246 (inactive) | 1.12 (inactive) | 1.88 (inactive) | 0.136 (inactive) | 0.259 (inactive) | -0.135 | 0.0593 | 0.355 (inactive) | 0.564 | -0.89 | -2.38 (inactive) | 0.308 (inactive) | 0.431 (inactive)
COc1ccc([Si](C)(C)[C@@H]2[C@@H](CC(=O)N(CCO)Cc3ccccc3)O[C@]3(C(=O)N(Cc4ccc(N5CCOC5=O)cc4)c4ccccc43)[C@H]2C)cc1 | -1.12 | 0.613 (inactive) | -1.85 (inactive) | -0.0014 (inactive) | 1.77 (inactive) | 0.953 (inactive) | 1.16 (inactive) | 0.307 (inactive) | -2.31 | -0.0333 | 2.73 (inactive) | 0.666 | -0.352 | -1.34 (inactive) | -0.269 (inactive) | 0.0764 (inactive)
COc1ccc([Si](C)(C)[C@H]2[C@H](CC(=O)N3CCC[C@H]3CO)O[C@@]3(C(=O)N(Cc4ccc(N5C(=O)c6cccc7cccc5c67)cc4)c4ccccc43)[C@@H]2C)cc1 | -1.83 | 0.147 (inactive) | -1.61 (inactive) | -1.84 (inactive) | 0.189 (inactive) | 1.02 (inactive) | -0.788 (inactive) | -0.848 (inactive) | -1.16 | -0.392 | 0.531 (inactive) | 0.803 | -1.95 | -3.9 (inactive) | 0.171 (inactive) | -0.4 (inactive)
COCC1=C([C@H](O)CCc2ccccc2)[C@H](CO)[C@@H]2C(=O)N(C)C(=O)[C@@H]2C1 | -0.548 | -1.66 (inactive) | 0.244 (inactive) | -0.0291 (inactive) | 0.908 (inactive) | 0.1 (inactive) | 2.16 (inactive) | 1.65 (inactive) | 0.544 | -0.353 | -0.328 (inactive) | 0.104 | -0.119 | -6.06 (inactive) | -0.32 (inactive) | -0.523 (inactive)
COC(=O)[C@@]1(Cc2ccc(OC)cc2)[C@H]2c3cc(C(=O)N(C)C)n(Cc4cc(C)n(C)n4)c3C[C@H]2CN1C(=O)c1ccccc1 | -1.04 | 0.932 (inactive) | -1.82 (inactive) | -0.546 (inactive) | 0.992 (inactive) | 0.949 (inactive) | -1.2 (inactive) | -1.29 (inactive) | -0.936 | 0.0018 | 0.254 (inactive) | 0.762 | -1.63 | -5.1 (inactive) | 0.53 (inactive) | 0.263 (inactive)
[N-]=[N+]=Nc1ccccc1C[C@]1(C(=O)NCCN2CCOCC2)N=C(c2ccc(OCCCO)cc2)O[C@H]1c1ccccc1N=[N+]=[N-] | -1.31 | -4.84 (inactive) | -1.83 (inactive) | -0.695 (inactive) | -0.596 (inactive) | -0.505 (inactive) | -0.0345 (inactive) | 1.31 (inactive) | -2.13 | 0.0402 | 1.24 (inactive) | 0.682 | -2.21 | -3.22 (inactive) | -1.3 (inactive) | -2.17 (inactive)
CC(C)C[C@@H]1NC(=O)[C@@H]2C[C@H](C(=O)NCCCC[N+](C)(C)C)[C@H](c3cccc(OCCO)c3)N2C1=O | -3.45 | 1.45 (inactive) | -0.986 (inactive) | -29 (active) | 1.3 (inactive) | 0.958 (inactive) | -0.234 (inactive) | -0.667 (inactive) | -1.16 | -0.127 | 0.974 (inactive) | 0.0734 | 0.0751 | -3.05 (inactive) | -0.366 (inactive) | -0.333 (inactive)
COc1ccc(CCNC(=O)[C@@H]2c3ccccc3C(=O)N(Cc3ccccc3)[C@H]2c2ccc(CO)cc2)cc1 | 0.713 | -0.996 (inactive) | -2.71 (inactive) | -0.489 (inactive) | 0.801 (inactive) | -0.539 (inactive) | 1.62 (inactive) | 1.78 (inactive) | -0.648 | -0.0272 | 1.09 (inactive) | 0.619 | -1.08 | -3.2 (inactive) | -0.938 (inactive) | -1.38 (inactive)
CC(C)NC(=O)[C@@]1(Cc2ccccc2I)c2ccccc2C(=O)N(Cc2ccccc2C(F)(F)F)[C@H]1c1ccc(CO)cc1 | 0.406 | 0.835 (inactive) | 1.09 (inactive) | -0.327 (inactive) | 0.82 (inactive) | -0.272 (inactive) | 0.52 (inactive) | -0.319 (inactive) | 0.508 | -0.206 | 0.52 (inactive) | 0.815 | -1.09 | -3.19 (inactive) | -0.195 (inactive) | 0.0078 (inactive)
CN(C)CCCC[C@@H]1NC(=O)[C@H]2C[C@@H](C(=O)NCCCCCCNC(=O)CS)[C@@H](c3ccc(O)cc3)N2C1=O | 0.183 | -0.213 (inactive) | -0.614 (inactive) | -0.368 (inactive) | 0.022 (inactive) | -0.48 (inactive) | 0.0961 (inactive) | -0.509 (inactive) | -0.892 | -0.0749 | 1.44 (inactive) | 0.868 | 0.323 | -2.87 (inactive) | -0.346 (inactive) | 0.128 (inactive)
COC(=O)c1c(CC[C@@H](CO)NC(=O)N[C@@H](C)Cn2cc(C3(O)CCCC3)nn2)oc(C(C)=O)c1C(=O)OC | -1.1 | -0.724 (inactive) | -0.345 (inactive) | -3.31 (inactive) | 0.0793 (inactive) | -0.429 (inactive) | -0.0257 (inactive) | -0.687 (inactive) | -0.88 | -0.184 | -0.0616 (inactive) | 0.407 | -2.04 | -1.93 (inactive) | 1.1 (inactive) | 0.929 (inactive)
